# High-throughput results: PubChem, National Center for Advancing Translational Sciences (NCATS)
# PNC assembly inh: inhibitors of perinucleolar compartment assembly; 3.1% of 140,000 active; AID 2417; PC3M PTB-GFP, PNC prevalence imaging, 16 h; stronger effect = lower value; activity change (PNC), negative = inhibition, % at 10 µM;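 active = readout at or below -70, meaning at least 70% loss of cells showing the perinucleolar compartment, a nuclear body marking cancer cells; inconclusive = readout between -30 and a set limit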;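 note: plate controls were DMSO wells for no effect and camptothecin positive control wells for full effect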
#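 PC3M cells stably expressing PTB-GFP, 750–1000 cells/well, treated 16 h at 37 °C with compound (23 nl of library stock), in duplicate. After paraformaldehyde fixation and Hoechst stain, imaged at 20x; PNC prevalence scored by image analysis.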
# ALDH1A1 block: inhibitors of human aldehyde dehydrogenase 1A1 | P00352 | 7.3% of 220,000 active | Purified ALDH1A1, NADH fluorescence, propionaldehyde substrate | Potency, µM (doses to about 75.3 µM), without a hit: top-dose activity, negative = inhibition, most hits filed as inhibitors;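 note: potency is the fitted concentration of half-maximal effect; plate controls were no enzyme wells and a reference inhibitor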
# Target sequence (P00352 whole entry, looked up): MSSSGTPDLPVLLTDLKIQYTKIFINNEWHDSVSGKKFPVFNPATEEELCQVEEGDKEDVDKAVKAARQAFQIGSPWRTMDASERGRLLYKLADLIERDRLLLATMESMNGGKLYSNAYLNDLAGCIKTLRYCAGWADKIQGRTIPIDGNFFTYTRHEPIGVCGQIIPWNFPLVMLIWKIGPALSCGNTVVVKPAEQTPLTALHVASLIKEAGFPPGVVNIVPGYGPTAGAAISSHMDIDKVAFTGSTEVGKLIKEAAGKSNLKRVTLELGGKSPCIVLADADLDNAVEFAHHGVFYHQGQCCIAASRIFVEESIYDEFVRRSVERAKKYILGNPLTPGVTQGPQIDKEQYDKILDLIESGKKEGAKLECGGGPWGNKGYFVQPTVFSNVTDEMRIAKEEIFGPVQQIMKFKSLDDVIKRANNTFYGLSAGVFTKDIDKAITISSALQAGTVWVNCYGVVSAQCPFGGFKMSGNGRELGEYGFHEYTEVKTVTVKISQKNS
# HPGD inh: inhibitors of human 15-hydroxyprostaglandin dehydrogenase (HPGD). 4.3% of 150,000 active. AID 894. purified HPGD, NADH fluorescence kinetic, PGE2 substrate. P15428. Potency, µM, for the others: at the top dose activity change, negative = inhibition, usual class: inhibitors; note: potency is the fitted concentration of half-maximal effect
#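 NADH formation kinetics: reaction with 30 uM PGE2 and 1 mM NAD+ (final), 20 nM enzyme, Tris-HCl pH 8 with Tween 20, after 15 min compound preincubation at room temperature. Fluorescence change, last versus first of five reads.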
# IMPase Li inh: IMPase inhibition in cells with lithium potentiation; 0.35% of 210,000 active; CHO-M1 cells, IP1 TR-FRET (IP-One), carbachol + lithium; Potency, µM (series often up to 59.4 µM), inactives show at the highest dose activity, negative = IMPase inhibition, usual class: inhibitors; AID 1457; active = well fitted curve in the direction sought with a large enough effect; inconclusive = small, poorly fitted or top-dose-only effect, or another doubt; inactive = no such curve, though single readings can be large; an effect the other way counts as inactive or inconclusive;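 note: IP1 builds up when IMPase is blocked and the TR-FRET signal falls; potency is the fitted concentration of half-maximal effect; plate controls were basal vehicle for no effect and high inhibitor control for full effect; nearly all actives have a fitted effect of over 50% in size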
#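 Readout is a homogeneous TR-FRET IP1 immunoassay (Ex 320, Em 665 and 620), where raised cytosolic IP1 lowers signal. Cells were CHO-M1 treated 30 min at 37C with test compounds plus a little lithium; AC50 values came from Hill-equation fitting.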
# IMPase cell inh: membrane-permeable compound that blocks inositol monophosphatase; AID 901; CHO-M1 cells, IP1 accumulation, HTRF TR-FRET ratio; P97697; inhibition (IP1 accumulation), % at 46.1 µM; 120,000 tested, under 10 active; active = well fitted curve in the direction sought with a large enough effect in the signal ratio, not every such curve was filed as active; inconclusive = small, poorly fitted or top-dose-only effect, or a change in a side signal; inactive = no such curve, though single readings can be large or run the other way; the % refers to the signal ratio;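 note: cells stimulated with carbachol in lithium chloride buffer; plate controls were DMSO basal wells for no effect and reference inhibitor wells for full effect; higher means more IMPase inhibition seen as more IP1 and lower FRET ratio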
# Target sequence (P97697 whole entry, looked up): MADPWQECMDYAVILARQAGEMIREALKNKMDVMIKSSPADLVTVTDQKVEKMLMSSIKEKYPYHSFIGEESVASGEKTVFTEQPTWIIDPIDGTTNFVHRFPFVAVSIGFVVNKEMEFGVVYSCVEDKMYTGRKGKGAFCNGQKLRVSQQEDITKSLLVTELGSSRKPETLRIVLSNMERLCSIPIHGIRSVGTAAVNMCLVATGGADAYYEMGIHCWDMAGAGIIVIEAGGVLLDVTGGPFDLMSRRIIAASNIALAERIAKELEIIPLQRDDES
#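 Measured: the HTRF emission ratio (665/620 nm) plus the 620 nm donor channel, each fitted to the Hill equation to give AC50. Cells were CHO-M1 given compounds up to 46 uM and a 30 min carbachol stimulation at 37C.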
# 12-hLO inh: blocks human 12-lipoxygenase activity; P18054; purified 12-hLO, xylenol orange hydroperoxide absorbance; Potency, µM (highest dose often 57.1 µM), for the others: top-dose activity change, negative = inhibition, actives largely listed as inhibitors; 0.12% of 150,000 active; AID 1452; active = well fitted curve in the direction sought with a large enough effect; inconclusive = small, poorly fitted or top-dose-only effect, or another doubt; inactive = no such curve, though single readings can be large; an effect the other way counts as inactive or inconclusive; note: potency is the fitted concentration of half-maximal effect; nearly all actives have a fitted effect of over 55% in size
#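 Hydroperoxide formation by human 12-lipoxygenase from 40 uM arachidonic acid was followed colorimetrically via ferric-xylenol orange complex, using the 573/405 nm absorbance ratio. Enzyme concentration was 150 nM, with 30 min reaction at room temperature.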
# The depositor's hits bear a star; ? = inconclusive; / = not tested or not shown; [ ] = remark or other dose. Sampled rows, rich in hits. Any-hit rate of the full collection: about 11%. Unless noted, calls come from the whole dose curve; as a rule, active = well fitted inhibition curve with a large enough effect (not every such curve was filed as active); inconclusive = small, poorly fitted or top-dose-only effect, or another doubt; inactive = no such curve, though single readings can be large or run the other way. Unless noted, % is set by controls: 0 for no effect and ±100 for the full control effect.
SMILES,PNC assembly inh,ALDH1A1 block,HPGD inh,IMPase Li inh,IMPase cell inh,12-hLO inh
CC1=Nn2c(nc(-c3ccccc3)c2-c2ccccc2)N(CC(N)=O)C(=O)C1,?,17.1%,-9.1%,-8.4%[38.3 µM],-3.2,0.1%
CC1CCCN(c2ccc(C(=O)NCc3cccs3)cn2)C1 (configuration not stated),?,?,28.2µM*,-2.8%,12.8,1.8%
COc1cccc(C(=O)NCC(=O)N/N=C/c2cn[nH]c2-c2ccccc2)c1,/,?,/,-0.9%,/,/
CCS(=O)(=O)N1CCN(c2ccccc2F)CC1,14.4,1.4%,1.0%,-1.0%[38.3 µM],4.3,-2.6%
COc1ccc(C(=O)NCc2cccnc2)cc1OC,?,25.1µM*,-13.4%,-2.9%[38.3 µM],-2.3,1.8%
N[C@@H](Cn1cc(F)c(=O)[nH]c1=O)C(=O)O,/,-5.4%,-7.6%,6.1%,-1.5,-3.3%
COC(=O)COc1ccc(NC(=O)C2CCCO2)cc1 (configuration not stated),-14.7,?,15.8µM*,27.8%[38.3 µM],2.7,0.4%
Cc1ccc(C(=O)N2CCN(c3ccccn3)CC2)cc1[N+](=O)[O-],/,?,/,-1.8%,/,/
Cc1ccn2cc(-c3ccc(NS(=O)(=O)c4ccccc4)cc3)nc2c1,17.9,-4.8%,22.4µM*,5.5%,/,-1.9%
Cc1cc(C(=O)CCl)c(C)n1-c1c(C)n(C)n(-c2ccccc2)c1=O,/,12.6µM*,/,31.4%,/,/
COc1ccc(CNC(=O)CCS(=O)(=O)c2cc(Br)cc3c2N(C(=O)C2CC2)CC3)cc1,/,/,/,/,6.7,/
O=C(CCCOc1ccccc1)NC(=S)Nc1ccccc1,/,10µM*,/,1.4%,/,/
NS(=O)(=O)c1ccc(CNC(=S)NC2CC2)cc1,/,3.16µM*,/,/,/,/
O=C(c1ccc2ccccc2c1)N1CCN(c2ccc(C(F)(F)F)cn2)CC1,9.7,15.8µM*,-21.0%,30.2%[38.3 µM],-7.7,-6.7%
O=C(CSc1n[nH]c(-c2cc(Cl)ccc2Cl)n1)NCCN1C(=O)CSC1=O,26.0,10.6%,15.8µM*,8.3%,9.4,-0.1%
CCN1CC2=C(OC(N)=C(C#N)C2c2cccs2)/C(=C/c2cccs2)C1 (configuration not stated),-26.4,17.8µM*,-14.0%,29.7%[38.3 µM],0.6,-17.4%
CC(=O)C1=C(c2ccccc2)OC(N)=C(C#N)C1c1ccc(O)cc1 (configuration not stated),?,20µM*,-12.2%,-2.9%,/,-4.3%
O=C(NC1CCN(Cc2ccccc2)CC1)c1ccc(-n2c(=O)c(=O)[nH]c3ccccc32)cc1,/,3.9%,0.2%,/,/,-5.6%
O=C(CC12CC3CC(CC(C3)C1)C2)NC(=S)N1CCCCC1,19.0,20µM*,?,23.1%,-10.3,-3.4%
CCOc1cccc(NC(=O)c2sc3nc(-c4ccc(F)cc4)ccc3c2N)c1,/,/,/,/,-2.7,/
COc1ccc(C[C@@H]2C(=O)N[C@H](C)C(=O)N(C)[C@@H]3Cc4ccc(cc4)Oc4cc(ccc4O)C[C@H](C(=O)N[C@@H](C)C(=O)N[C@H](C)C(=O)N2C)N(C)C3=O)cc1,/,-0.2%[13.5 µM],-5.6%,10.7%,/,-5.0%[11.4 µM]
O=C(CC(c1ccccc1)c1ccccc1O)NCc1ccco1 (configuration not stated),-0.3,3.5%,15.8µM*,0.4%[38.3 µM],3.1,-6.3%
Cc1cccc(C(=O)CC(=O)c2cc(Cl)ccc2O)c1,26.0,0.6%,15.8µM*,22.9%[38.3 µM],-1.4,-29.2%
O=[N+]([O-])c1nn(-c2ccc3c(c2)OCCO3)n(O)c1=NC1CCCCCC1,12.9,14.1µM*,-4.5%,30.2%[38.3 µM],-3.4,-20.6%
CCc1ccc(C(=O)CSc2n[nH]c(C)n2)cc1,-29.8,11.2µM*,35.5µM*,-2.1%[38.3 µM],-5.3,-17.6%
SMILES,PNC assembly inh,ALDH1A1 block,HPGD inh,IMPase Li inh,IMPase cell inh,12-hLO inh
O=C(Cn1cc(C(F)(F)F)cc(Cl)c1=O)Nc1cc(Cl)cc(Cl)c1,/,-3.9%,/,0.1%,/,/
Cn1cccc1C(=O)N1CCC2(CCCN(Cc3ccncc3)C2)CC1,/,?,-10.4%,25.5%,/,-1.6%
Cc1ccc(/C=N/c2sc3c(c2C#N)CCCCC3)o1,7.4,?,-14.5%,1.3%[38.3 µM],-0.9,-14.6%
CC(=O)NCC(=O)OCC(=O)N1c2ccccc2Sc2ccccc21,/,25.1µM*,/,-3.6%,/,/
COc1ccc(CNC(=S)NCc2ccc(OC)cc2)cc1,/,20µM*,/,-2.4%,/,/
CCOc1ccc(C2NC(=O)C(C#N)=C(S)N2c2ccc(OC)cc2)cc1OC (configuration not stated),20.0,20µM*,-28.9%,9.1%[38.3 µM],12.5,1.5%
CC1CCCN(c2nc3c(c(=O)[nH]c(=O)n3C)n2Cc2ccccc2Cl)C1 (configuration not stated),-87.3*,10µM*,-26.2%,32.2%[38.3 µM],8.6,-6.8%
COC(=O)C1=C(C)OC(N)=C(C#N)C1c1ccc(OC)c(CSc2ccccn2)c1 (configuration not stated),-87.2*,?,-17.8%,26.7%[38.3 µM],15.6[1.84 µM],-4.1%
Cc1ccc(-c2cnc(SCC(=O)N3CCCc4ccccc43)n2C)cc1,-17.6,?,-4.8%,13.1%[38.3 µM],-4.0,-9.4%
O=C(NCCCCO)c1ccc2c3c(cccc13)CC2,/,?,/,-1.9%,/,/
N#Cc1ccc(CN2CCC3(CC2)CCN(C(=O)c2ccco2)CC3)cc1,/,2.3%,-2.5%,19.8%,/,3.5%
Cc1[nH]n(-c2ccccc2)c(=O)c1C(C[N+](=O)[O-])c1ccc(Cl)cc1 (configuration not stated),12.8,20µM*,28.2µM*,20.4%,/,-8.1%
CCCCNC(=O)c1ccccc1Cl,-21.9,14.5%,8.91µM*,3.2%[38.3 µM],-1.8,1.5%
N#Cc1ccc(CN2CC[C@@]3(CCCN(S(=O)(=O)c4ccccc4)C3)C2)cc1,/,-8.3%,-5.7%,19.0%,/,-1.5%
COc1cc2c(cc1OC)CN(CC(=O)NC(=O)NCc1ccccc1)CC2,/,28.2µM*,/,-1.3%,/,/
C=C(Br)CN(C)CC(=C)Br,/,-3.0%[13.5 µM],-1.2%,-6.1%,/,-5.0%[11.4 µM]
Cc1cc(C(=O)NCCc2ccccc2)ccc1[N+](=O)[O-],20.8,-2.7%,-4.7%,39.0%[38.3 µM],-4.1[1.84 µM],-1.3%
NNS(=O)(=O)c1ccc(N2CCCC2=O)c([N+](=O)[O-])c1,/,17.8µM*,/,-2.8%,/,/
